Some structures have more than one record in an assay (separate samples or runs), and their calls can disagree. The source made the active and inactive calls. The calls were made as follows: active = hit-call score of the fitted dose curve at least 0.9, where 1 is the maximum; inactive = score below 0.9.
Each molecule was assayed on CYP2C9 (gene 1559) (assay: LTEA_HepaRG_CYP2C9: Life Technologies and Expression Analysis (LTEA) Assay for CYP2C9 using HepaRG (AID 2283484)). Conditions: mRNA level, 48 h; actives raise or lower the signal.
Method: LTEA_HepaRG is a cell based, multiplexed-readout assay that uses HepaRG, a human liver cell line, with measurements taken at 48 hours after chemical dosing on a 96-well plate.LTEA_HepaRG_CYP2C9 is one of 102 assay component(s) measured in the LTEA HepaRG cell culture assay. It is a marker of NR mediated metabolism.Data from the assay component LTEA_HepaRG_CYP2C9 was analyzed into 1 endpoint. This assay endpoint, LTEA_HepaRG_CYP2C9, was analyzed with bidirectional fitting relative to DMSO as the negative control and baseline of activity. Using a type of inducible reporter, measures of mRNA induction for gain or loss-of-signal activity can be used to understand regulation of transcription factor activity. To generalize the intended target to other relatable targets, this assay endpoint is annotated to the cyp intended target family, where the subfamily is xenobiotic metabolism.
A total of 1060 chemcials from the ToxCast library were tested in eight-point concentration-response experiments. Cell culture and cytotoxicity assays were conducted at Thermo Fisher Scientific's Custom Services facility (Madison, WI). A single lot of human HepaRG cells (Thermo Fisher Scientific, Frederick, MD) was used for the cell culture experiments. 96-well format collagen type I coated plates of human HepaRG cells were prepared using established methods. Briefly, cryopreserved HepaRG cells were thawed, plated at a density of approximately 100,000 cells/well in HepaRG Thaw, Plate, and General Purpose media (HPRG770, Thermo Fisher Scientific), and incubated for 48 hours. 0.5% DMSO was selected as vehicle control to balance the requisite need of DMSO in HepaRG cultures to maintain differentiation (for example, baseline metabolism, proportions of hepatocytes vs. cholangiocytes), while enabling further hepatic receptor pathway activation (for example, PXR and CAR) in response to chemical exposure. 48 hours after plating, the culture medium was replaced with HepaRG Serum-Free Incudtion Media. Cells were exposed to each test chemical in duplicate and maintained in CO2 incubators for another 48 hours. Chemical plates were thawed to room temperature and 200x concentrations of treatment groups were prepared. 8-point conentration-reponse curves were made with the highest exposure at 100 uM, followed by half-log dilutions, all in 0.5% DMSO. Each test plate contained variouse controls, induction positive controls (1mM phenobarbital), cytotoxicity positive controls ([…] aflatoxin B1), vehicle controls (0.5% DMSO), and total lysis controls (0.5% DMSO). Cell morphology images were taken using an Essen IncuCyte FLR automated microscope, with six 96-well plates imaged in about 24 minutes. Images were captured and exported and JPEG files. Spent culture media was transfered to black-well plates for the LDH assay, and remaining media was sorted at -80 C for later use. Cells were treated with RLT buffer and frozen until shipped for gene expression analysis. Total RNA was isolated from the cell suspension in 75 uL of Buffer RLT (Qiagen, Germantown, MD 20874) by Quintiles/Expression Analysis (Durham, NC) using a custom isolation procedure. Total RNA from each plate well was transferred to a preamplification plate. Fluidigm's 96.96 Dynamic ArrayTM (Fluidigm, Amsterdam, the Netherlands) technology was used for gene expression analyses by quantitative reverse transcription polymerase chain reaction (qRT-PCR, performed by Quintiles/Expression Analysis, Durham, NC)89. Standard TaqManTM Assays (Applied Biosystems/ThermoFisher Scientific, Foster City, CA) were used to assess the expression of 93 genes selected based on their selectivity and sensitivity to important hepatic receptors known to be modulated by environmental chemicals; importance in human hepatocyte functionality; and hepatotoxicity. […]

Compound	outcome	AC50
C=CC(=O)OCCCCCC(C)C	inactive	–
CC(C)(c1ccccc1)c1ccc(O)c(C(C)(C)c2ccccc2)c1	–	85.4 µM (active)
CCN1CCC2(CC1)COc1cc3c(cc12)N(C(=O)c1ccc(-c2ccc(-c4nnc(C)o4)cc2C)cc1)CC3	–	21.4 µM (active)
COc1cc(-c2ccc(N)c(OC)c2)ccc1N	inactive	77.4 µM (active)
CCOP(=S)(OCC)Oc1nc(Cl)c(Cl)cc1Cl	inactive	–
CC(=O)[O][Hg][c]1ccccc1	–	0.862 µM (active)
CC(C)(C)c1cc(O)ccc1O	inactive	–
Cc1ccccc1N	inactive	–
O=C(O)C(Cl)(Cl)Cl	inactive	–
CC(C)(OO)c1ccccc1	inactive	–
O=c1[nH]c(=O)[nH]c(=O)[nH]1	inactive	–
CCC(C)(C)c1ccc(O)c(C(C)(C)CC)c1	inactive	–
O=C(Nc1ccc2[nH]ccc2c1)c1cc2cc(F)ccc2n1Cc1cccc(F)c1	–	35.7 µM (active)
CN(C)N=O	inactive	–
O=C(O)C(F)(F)C(F)(F)C(F)(F)C(F)(F)C(F)(F)C(F)(F)F	inactive	–
ClCC(Cl)CCl	inactive	–
O=C1C2(Cl)C3(Cl)C4(Cl)C(Cl)(Cl)C5(Cl)C3(Cl)C1(Cl)C5(Cl)C24Cl (stereo not given)	–	94.1 µM (active)
NC(=O)O	inactive	–
CCOP(=S)(OCC)SCSP(=S)(OCC)OCC	inactive	–
C=C(C)C(=O)[O][Sn]([CH2]CCC)([CH2]CCC)[CH2]CCC	inactive	–
CCC(=O)C(CC(C)N(C)C)(c1ccccc1)c1ccccc1 (stereo not given)	inactive	–
CC12CC1(C)C(=O)N(c1cc(Cl)cc(Cl)c1)C2=O (stereo not given)	inactive	–
Cn1sc(Cl)cc1=O	inactive	–
O=C(O)C(F)(F)C(F)(F)C(F)(F)C(F)(F)C(F)(F)C(F)(F)C(F)(F)C(F)(F)C(F)(F)C(F)(F)F	–	47.8 µM (active)
CCCCCCCCc1ccc(O)cc1	inactive	–
O=[N+]([O-])c1ccc(O)c([N+](=O)[O-])c1	–	21.8 µM (active)
C[C@]12CCC(=O)C[C@@H]1CC[C@@H]1[C@@H]2CC[C@]2(C)[C@@H](O)CC[C@@H]12	inactive	–
CC(C)(C)CC(C)(C)c1ccc(O)cc1	inactive	–
ClC1(Cl)C2(Cl)C3(Cl)C4(Cl)C(Cl)(Cl)C5(Cl)C3(Cl)C1(Cl)C5(Cl)C24Cl (stereo not given)	inactive	–

Reference: PubChem BioAssay (EPA / NIEHS)
